In PubChem BioAssay (NCI):
The panel holds about 79,000 compounds, 15% with a hit somewhere; the sample as a whole holds those more often. Values without a mark were called inactive. The source made the active and inactive calls. Cut-off read from the data, not from the text of the source: active = growth inhibition above about 70%; inactive = the rest.

Experiment: NCI Yeast Anticancer Drug Screen. Data for the mec2-1 strain (AID 157)
Conditions: S. cerevisiae mec2-1 strain, hits give high values
Method: Growth inhibition of yeast strains with defined genetic alterations is measured as a screen for potential anti-cancer activity. Selected strains with alterations in DNA damage repair or cell cycle control were exposed to compounds and growth inhibition was measured relative to vehicle treated controls. The strain used in this assay is mec2-1

[1] = at 5.0 µM (retest, dose inferred, filed as 0.5)
[2] = at 50.0 µM (retest, dose inferred, filed as 5.0)

Row | Structure (SMILES) | growth inhibition (at 1.2 µM) | growth inhibition (at 3.7 µM) | growth inhibition [1] | growth inhibition (at 11.0 µM) | growth inhibition (at 33.0 µM) | growth inhibition [2] | growth inhibition (at 50.0 µM) | growth inhibition (at 100.0 µM)
1 | C=COC(=O)N[C@H]1CCc2cc(OC)c(OC)c(OC)c2-c2ccc(SC)c(=O)cc21 | -5% | -4% | -9% | -5% | 2% | 41% | 30.9% | 73% (active)
2 | O=C(Cc1ccccc1)NNc1nc(NNC(=O)c2ccncc2)nc(Nc2ccc([N+](=O)[O-])cc2)n1 | 3% | 9% | 3% | 27% | 34% | 18% | 47% | 23%
3 | O=C1C(/C=C/c2ccc(Cl)cc2)=NNC2N1N=C1NC(=O)C3(NN12)c1ccccc1-c1ccccc13 (stereo not given) | 0% | 1% | -10% | 0% | 5% | 25% | 76.2% (active) | 9%
4 | COc1ccc2c(c1)CCCC(Br)C2=O (stereo not given) | 38% | 41% | -13% | 54% | 71% (active) | 78% (active) | 86.2% (active) | 97% (active)
5 | NC(N)=NC(N)=Nc1ccccc1 (tested in a mixture with another compound) | 3% | 3% | 4% | 4% | 12% | 16% | 35.7% | 48%
